From the supplement of paper PMC9694430
Where “and” joins values, the source holds several entries; their conditions need not be identical. Equal entries are not always repeated.

test system: LOC_OS01G39600-cb002; test: thermal shift delta Tm vs DMSO control; higher = stronger stabilization (binding); conditions: 12.5 µM; protein concentration 2 µM
Method in brief: (§1)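 Heating from 25°C to 95°C at 0.05°C/s, fluorescence was recorded for 19.5 μl wells of 2 μM E. coli-expressed, purified rice kinase domain in 100 mM potassium phosphate pH 7.5, 150 mM NaCl, 10% glycerol and 5 × SYPRO Orange with compound in DMSO. Boltzmann fits gave melting temperatures for this differential scanning fluorimetry assay. The shift reported is the mean of three replicates against the DMSO-only protein.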
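Also: purified Escherichia coli-expressed rice kinase domain construct.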

First: COc1cc(N2CCN(C)CC2)ccc1Nc1nccc(-c2cn(C)c3cnccc23)n1
Second: C=CC(=O)Nc1cccc(Oc2nc(Nc3ccc(N4CCN(C)CC4)cc3OC)ncc2Cl)c1
The “thermal shift delta Tm” value of the first is lower: -0.38 °C for the first, 0.93 °C for the second.

First: CN1CCN(c2nc(C3=C(c4c[nH]c5ccccc45)C(=O)NC3=O)c3ccccc3n2)CC1 [Sotrastaurin]
Second: CN(C)C[C@@H]1CCn2cc(c3ccccc32)C2=C(C(=O)NC2=O)c2cn(c3ccccc23)CCO1
The “thermal shift delta Tm” value of the first is higher: 3.02 °C for the first, 2.85 °C for the second.

First: CCN(CC)CCCC(C)Nc1nc(C)cc(Nc2ccc3nc(C)cc(N)c3c2)n1 (stereo unspecified)
Second: COc1cc(OC)cc(N(CCNC(C)C)c2ccc3ncc(-c4cnn(C)c4)nc3c2)c1
The “thermal shift delta Tm” value of the first is lower: 0.28 °C for the first, 1.11 °C for the second.

First: CCn1c2ccccc2c2cc(Nc3ccnc(NCCCN4CCOCC4)n3)ccc21
Second: N#CCNC(=O)c1ccc(-c2ccnc(Nc3ccc(N4CCOCC4)cc3)n2)cc1 [Momelotinib (CYT387)]
The “thermal shift delta Tm” value of the first is lower: -0.04 °C for the first, 2.38 °C for the second.

First: O=C1NCCc2[nH]c(-c3ccncc3)cc21
Second: Cc1cc(C)c(/C=C2\C(=O)Nc3ccccc32)[nH]1 [Semaxanib (SU5416)]
The “thermal shift delta Tm” value of the first is lower: -0.24 °C for the first, 0.58 °C for the second.

Going from `Oc1cc(O)cc(/C=C/c2ccc(O)c(O)c2)c1` [Piceatannol] to `O=C1c2ccc(Nc3ccc(F)cc3F)cc2CCc2ccc(OC[C@H](O)CO)cc21` [Skepinone-L], the “thermal shift delta Tm” value falls from 1.51 °C to -1.35 °C.

Compared with `CC(C)(C#N)c1ccc(N2C(=O)OCc3cnc4ccc(-c5cnc6ccccc6c5)cc4c32)cc1`, `COc1ccc(Cl)c(Nc2nc3ccccc3nc2NS(=O)(=O)c2cccc(NC(=O)C(C)(C)N)c2)c1` [Pilaralisib (XL147)] is higher in “thermal shift delta Tm” value: 0.12 °C for the first, 2.65 °C for the second.

Going from `Cc1cc(C(=O)Nc2nc3cccc(Cl)c3n2[C@@H]2CCCCN(C(=O)/C=C/CN(C)C)C2)ccn1` [Nazartinib (EGF816, NVS-816)] to `COc1ccc(-c2cc3c(C)nc(N)nc3n([C@H]3CC[C@H](OCCO)CC3)c2=O)cn1`, the “thermal shift delta Tm” value falls from 0.83 °C to 0.34 °C.

First: O=C1CCc2c(Oc3ccc4c(c3)[C@@H]3[C@H](O4)[C@H]3c3nc4cc(C(F)(F)F)ccc4[nH]3)ccnc2N1 [Lifirafenib (BGB-283)]
Second: COc1cc2nccc(Oc3ccc(NC(=O)C4(C(=O)Nc5ccc(F)cc5)CC4)cc3)c2cc1OC [Cabozantinib malate (XL184)]
The “thermal shift delta Tm” value of the first is higher: 0.61 °C for the first, 0.26 °C for the second.

First: N#C/C(=C(/N)Sc1ccc(N)cc1)c1ccccc1C(F)(F)F
Second: CS(=O)(=O)c1ccc(-c2cnc(N)c(C(=O)Nc3ccccc3)n2)cc1
The “thermal shift delta Tm” value of the first is lower: -0.02 °C for the first, 1.65 °C for the second.

First: COc1ccc(CC(=O)Nc2nc3c(s2)CCc2ccccc2-3)cc1OC
Second: C=CC(=O)Nc1ccc(CN2C(=O)N(c3cc(OC)cc(OC)c3)Cc3cnc(Nc4ccc(N5CCN(C)CC5)cc4)nc32)cc1
The “thermal shift delta Tm” value of the first is higher: 0.43 °C for the first, -0.73 °C for the second.

Compared with `CCn1c(-c2nonc2N)nc2c(C#CC(C)(C)O)ncc(OC[C@H]3CCCNC3)c21`, `Cc1cnc(NC(=O)Nc2cc(Br)c(C)cc2OC[C@@H]2CNCCO2)cn1` is lower in “thermal shift delta Tm” value: 0.32 °C for the first, 0.24 °C for the second.

First: Cn1cc(-c2ccc3nnc(Sc4ccc5ncccc5c4)n3n2)cn1
Second: c1ccc(-c2[nH]ncc2-c2ccnc3ccccc23)nc1
The “thermal shift delta Tm” value of the first is lower: 0.17 °C for the first, 0.33 °C for the second.

Going from `CCc1nc(C(N)=O)c(Nc2ccc(N3CCC(N4CCN(C)CC4)CC3)c(OC)c2)nc1NC1CCOCC1` [Gilteritinib (ASP2215)] to `CN1CCN(CCOc2cc(OC3CCOCC3)c3c(Nc4c(Cl)ccc5c4OCO5)ncnc3c2)CC1` [Saracatinib (AZD0530)], the “thermal shift delta Tm” value falls from 2.87 °C to -0.05 °C.

First: CC(C)(CCCCCC(O)CCCCCC(C)(C)C(=O)O)C(=O)O
Second: NC(=O)c1ncn([C@@H]2O[C@H](CO)[C@@H](O)[C@H]2O)c1N [AICAR (Acadesine)]
The “thermal shift delta Tm” value of the first is lower: -0.54 °C for the first, -0.35 °C for the second.

Compared with `CCN1CCN(Cc2ccc(Nc3ncc(F)c(-c4cc(F)c5nc(C)n(C(C)C)c5c4)n3)nc2)CC1`, `CCn1c(=O)c(-c2ccc(Cl)cc2Cl)cc2cnc(Nc3ccc(N4CCNCC4)c(F)c3)nc21` is higher in “thermal shift delta Tm” value: 0.45 °C for the first, 5.06 °C for the second.

First: CCS(=O)(=O)Nc1ccc2c(c1)/C(=C(/Nc1ccc(CN3CCCCC3)cc1)c1ccccc1)C(=O)N2 [Hesperadin]
Second: CCn1c(-c2nonc2N)nc2cnc(Oc3cccc(NC(=O)c4ccc(OCCN5CCOCC5)cc4)c3)cc21
The “thermal shift delta Tm” value of the first is higher: 7.78 °C for the first, 0.75 °C for the second.

Compared with `COCCOc1cnc2ccn([C@H](C)c3nnc4c(F)cc(-c5cnn(C)c5)cn34)c(=O)c2c1`, `OC1CCC(Oc2cccc3cnc(Nc4ccc5nc[nH]c5c4)nc23)CC1` (stereo unspecified) is higher in “thermal shift delta Tm” value: -0.26 °C for the first, 10.3 °C for the second.

In the case of `O=c1cc(N2CCOCC2)oc2c1ccc1ccccc12`, the “thermal shift delta Tm” value is reported as -0.09 °C.

`CN(c1ncccc1CNc1nc(Nc2ccc3c(c2)CC(=O)N3)ncc1C(F)(F)F)S(C)(=O)=O` was tested, and the “thermal shift delta Tm” value was 8.29 °C and 12.3 °C.

test system: LOC_OS01G48390-cb002; test: as above; conditions: 12.5 µM; protein concentration 2 µM
Method in brief: as §1

Going from `COc1cc(N2CCN(C)CC2)ccc1Nc1nccc(-c2cn(C)c3cnccc23)n1` to `C=CC(=O)Nc1cccc(Oc2nc(Nc3ccc(N4CCN(C)CC4)cc3OC)ncc2Cl)c1`, the “thermal shift delta Tm” value rises from 1.57 °C to 1.75 °C.

Compared with `CN1CCN(c2nc(C3=C(c4c[nH]c5ccccc45)C(=O)NC3=O)c3ccccc3n2)CC1` [Sotrastaurin], `CN(C)C[C@@H]1CCn2cc(c3ccccc32)C2=C(C(=O)NC2=O)c2cn(c3ccccc23)CCO1` is lower in “thermal shift delta Tm” value: 2.55 °C for the first, 0.62 °C for the second.

Going from `CCN(CC)CCCC(C)Nc1nc(C)cc(Nc2ccc3nc(C)cc(N)c3c2)n1` (stereo unspecified) to `COc1cc(OC)cc(N(CCNC(C)C)c2ccc3ncc(-c4cnn(C)c4)nc3c2)c1`, the “thermal shift delta Tm” value rises from 1.07 °C to 2.48 °C.

Compared with `CCn1c2ccccc2c2cc(Nc3ccnc(NCCCN4CCOCC4)n3)ccc21`, `N#CCNC(=O)c1ccc(-c2ccnc(Nc3ccc(N4CCOCC4)cc3)n2)cc1` [Momelotinib (CYT387)] is higher in “thermal shift delta Tm” value: 0.62 °C for the first, 0.91 °C for the second.

Compared with `O=C1NCCc2[nH]c(-c3ccncc3)cc21`, `Cc1cc(C)c(/C=C2\C(=O)Nc3ccccc32)[nH]1` [Semaxanib (SU5416)] is higher in “thermal shift delta Tm” value: 0.48 °C for the first, 1.2 °C for the second.

Going from `Oc1cc(O)cc(/C=C/c2ccc(O)c(O)c2)c1` [Piceatannol] to `O=C1c2ccc(Nc3ccc(F)cc3F)cc2CCc2ccc(OC[C@H](O)CO)cc21` [Skepinone-L], the “thermal shift delta Tm” value falls from 1.02 °C to 0.21 °C.

Compared with `CC(C)(C#N)c1ccc(N2C(=O)OCc3cnc4ccc(-c5cnc6ccccc6c5)cc4c32)cc1`, `COc1ccc(Cl)c(Nc2nc3ccccc3nc2NS(=O)(=O)c2cccc(NC(=O)C(C)(C)N)c2)c1` [Pilaralisib (XL147)] is higher in “thermal shift delta Tm” value: 0.59 °C for the first, 1.05 °C for the second.

First: Cc1cc(C(=O)Nc2nc3cccc(Cl)c3n2[C@@H]2CCCCN(C(=O)/C=C/CN(C)C)C2)ccn1 [Nazartinib (EGF816, NVS-816)]
Second: COc1ccc(-c2cc3c(C)nc(N)nc3n([C@H]3CC[C@H](OCCO)CC3)c2=O)cn1
The “thermal shift delta Tm” value of the first is higher: 0.78 °C for the first, 0.57 °C for the second.

Compared with `O=C1CCc2c(Oc3ccc4c(c3)[C@@H]3[C@H](O4)[C@H]3c3nc4cc(C(F)(F)F)ccc4[nH]3)ccnc2N1` [Lifirafenib (BGB-283)], `COc1cc2nccc(Oc3ccc(NC(=O)C4(C(=O)Nc5ccc(F)cc5)CC4)cc3)c2cc1OC` [Cabozantinib malate (XL184)] is higher in “thermal shift delta Tm” value: 1.85 °C for the first, 3.62 °C for the second.

Going from `N#C/C(=C(/N)Sc1ccc(N)cc1)c1ccccc1C(F)(F)F` to `CS(=O)(=O)c1ccc(-c2cnc(N)c(C(=O)Nc3ccccc3)n2)cc1`, the “thermal shift delta Tm” value falls from 0.18 °C to 0.08 °C.

Going from `COc1ccc(CC(=O)Nc2nc3c(s2)CCc2ccccc2-3)cc1OC` to `C=CC(=O)Nc1ccc(CN2C(=O)N(c3cc(OC)cc(OC)c3)Cc3cnc(Nc4ccc(N5CCN(C)CC5)cc4)nc32)cc1`, the “thermal shift delta Tm” value rises from 1.55 °C to 4.57 °C.

Compared with `CCn1c(-c2nonc2N)nc2c(C#CC(C)(C)O)ncc(OC[C@H]3CCCNC3)c21`, `Cc1cnc(NC(=O)Nc2cc(Br)c(C)cc2OC[C@@H]2CNCCO2)cn1` is higher in “thermal shift delta Tm” value: 0.07 °C for the first, 1.82 °C for the second.

Going from `Cn1cc(-c2ccc3nnc(Sc4ccc5ncccc5c4)n3n2)cn1` to `c1ccc(-c2[nH]ncc2-c2ccnc3ccccc23)nc1`, the “thermal shift delta Tm” value falls from 0.29 °C to 0.11 °C.

Going from `CCc1nc(C(N)=O)c(Nc2ccc(N3CCC(N4CCN(C)CC4)CC3)c(OC)c2)nc1NC1CCOCC1` [Gilteritinib (ASP2215)] to `CN1CCN(CCOc2cc(OC3CCOCC3)c3c(Nc4c(Cl)ccc5c4OCO5)ncnc3c2)CC1` [Saracatinib (AZD0530)], the “thermal shift delta Tm” value falls from 1.66 °C to 0.23 °C.

Going from `CC(C)(CCCCCC(O)CCCCCC(C)(C)C(=O)O)C(=O)O` to `NC(=O)c1ncn([C@@H]2O[C@H](CO)[C@@H](O)[C@H]2O)c1N` [AICAR (Acadesine)], the “thermal shift delta Tm” value rises from 0.29 °C to 0.6 °C.

Compared with `CCN1CCN(Cc2ccc(Nc3ncc(F)c(-c4cc(F)c5nc(C)n(C(C)C)c5c4)n3)nc2)CC1`, `CCn1c(=O)c(-c2ccc(Cl)cc2Cl)cc2cnc(Nc3ccc(N4CCNCC4)c(F)c3)nc21` is higher in “thermal shift delta Tm” value: 1.47 °C for the first, 2.05 °C for the second.

Compared with `CCS(=O)(=O)Nc1ccc2c(c1)/C(=C(/Nc1ccc(CN3CCCCC3)cc1)c1ccccc1)C(=O)N2` [Hesperadin], `CCn1c(-c2nonc2N)nc2cnc(Oc3cccc(NC(=O)c4ccc(OCCN5CCOCC5)cc4)c3)cc21` is higher in “thermal shift delta Tm” value: 0.03 °C for the first, 1.02 °C for the second.

First: COCCOc1cnc2ccn([C@H](C)c3nnc4c(F)cc(-c5cnn(C)c5)cn34)c(=O)c2c1
Second: OC1CCC(Oc2cccc3cnc(Nc4ccc5nc[nH]c5c4)nc23)CC1 (stereo unspecified)
The “thermal shift delta Tm” value of the first is lower: 0.28 °C for the first, 5.98 °C for the second.

`O=c1cc(N2CCOCC2)oc2c1ccc1ccccc12` was tested, and the “thermal shift delta Tm” value was 0.43 °C.

With `CN(c1ncccc1CNc1nc(Nc2ccc3c(c2)CC(=O)N3)ncc1C(F)(F)F)S(C)(=O)=O` the “thermal shift delta Tm” value was 2.62 °C and 2.82 °C.
